According to ChEMBL document CHEMBL1961873, “Compounds: GSK PKIS; Assays: Nanosyn kinase panel” (2012):

Key:
[1] = target: T1, Serine/threonine-protein kinase Nek9 (Homo sapiens) (UniProt Q8TD19); details: at 1 µM;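 further: each value is a mean percent inhibition of NEK9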
T1 sequence (whole entry): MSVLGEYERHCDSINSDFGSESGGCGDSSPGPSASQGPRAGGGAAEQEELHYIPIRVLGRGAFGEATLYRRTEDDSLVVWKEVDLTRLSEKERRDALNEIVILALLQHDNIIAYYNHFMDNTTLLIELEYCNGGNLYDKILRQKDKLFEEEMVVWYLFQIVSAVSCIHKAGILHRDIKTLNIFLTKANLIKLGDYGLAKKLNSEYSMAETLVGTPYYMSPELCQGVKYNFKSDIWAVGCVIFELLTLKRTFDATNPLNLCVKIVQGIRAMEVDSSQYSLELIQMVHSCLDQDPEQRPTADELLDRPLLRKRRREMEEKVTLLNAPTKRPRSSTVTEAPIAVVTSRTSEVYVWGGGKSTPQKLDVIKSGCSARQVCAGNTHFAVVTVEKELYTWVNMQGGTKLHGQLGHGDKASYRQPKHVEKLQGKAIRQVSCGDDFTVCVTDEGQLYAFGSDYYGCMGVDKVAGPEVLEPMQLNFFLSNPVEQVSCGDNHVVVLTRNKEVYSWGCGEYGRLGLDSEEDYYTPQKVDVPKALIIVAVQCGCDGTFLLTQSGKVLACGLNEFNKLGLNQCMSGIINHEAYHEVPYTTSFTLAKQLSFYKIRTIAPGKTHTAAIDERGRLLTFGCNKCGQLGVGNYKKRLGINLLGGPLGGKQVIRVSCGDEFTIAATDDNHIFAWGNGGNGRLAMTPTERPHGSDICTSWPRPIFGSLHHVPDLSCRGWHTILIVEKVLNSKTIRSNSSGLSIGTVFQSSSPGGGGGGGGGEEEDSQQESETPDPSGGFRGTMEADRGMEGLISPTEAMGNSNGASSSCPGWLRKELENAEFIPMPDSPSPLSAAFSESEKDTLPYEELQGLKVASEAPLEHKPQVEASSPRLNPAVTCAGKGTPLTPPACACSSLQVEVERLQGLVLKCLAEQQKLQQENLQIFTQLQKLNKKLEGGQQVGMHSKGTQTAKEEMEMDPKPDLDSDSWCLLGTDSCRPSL

[2] = target: Serine/threonine-protein kinase PLK1 (Homo sapiens) (UniProt P53350); details: at 0.1 µM
[3] = target: Serine/threonine-protein kinase PLK1 (Homo sapiens) (UniProt P53350); details: at 1 µM
[4] = target: T2, Dual specificity protein kinase TTK (Homo sapiens) (UniProt P33981); details: at 0.1 µM
T2 sequence (whole entry): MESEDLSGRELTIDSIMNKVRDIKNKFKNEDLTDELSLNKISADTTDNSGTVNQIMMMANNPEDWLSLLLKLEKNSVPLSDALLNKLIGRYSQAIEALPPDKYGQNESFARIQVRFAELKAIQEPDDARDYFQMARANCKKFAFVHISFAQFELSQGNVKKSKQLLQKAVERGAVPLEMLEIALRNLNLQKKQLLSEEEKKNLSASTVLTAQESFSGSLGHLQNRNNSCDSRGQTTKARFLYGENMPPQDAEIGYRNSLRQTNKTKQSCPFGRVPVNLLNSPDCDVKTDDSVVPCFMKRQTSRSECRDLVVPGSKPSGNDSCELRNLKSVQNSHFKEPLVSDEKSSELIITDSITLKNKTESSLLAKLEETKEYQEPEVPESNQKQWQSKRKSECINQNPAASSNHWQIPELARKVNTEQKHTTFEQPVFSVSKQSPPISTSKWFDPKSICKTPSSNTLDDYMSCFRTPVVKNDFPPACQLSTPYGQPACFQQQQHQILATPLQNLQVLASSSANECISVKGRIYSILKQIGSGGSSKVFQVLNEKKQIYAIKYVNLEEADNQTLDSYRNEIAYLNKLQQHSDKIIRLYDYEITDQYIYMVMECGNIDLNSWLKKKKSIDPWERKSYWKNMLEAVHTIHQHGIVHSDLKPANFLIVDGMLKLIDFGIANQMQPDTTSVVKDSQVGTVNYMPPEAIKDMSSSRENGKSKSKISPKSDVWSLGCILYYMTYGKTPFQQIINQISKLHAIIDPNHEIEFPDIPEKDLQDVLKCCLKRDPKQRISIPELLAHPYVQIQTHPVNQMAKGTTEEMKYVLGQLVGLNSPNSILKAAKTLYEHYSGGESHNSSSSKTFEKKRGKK

[5] = tested on: T3, Receptor-type tyrosine-protein kinase FLT3 (Homo sapiens), P36888 [D835Y]; details: at 1 µM
T3 sequence (whole entry): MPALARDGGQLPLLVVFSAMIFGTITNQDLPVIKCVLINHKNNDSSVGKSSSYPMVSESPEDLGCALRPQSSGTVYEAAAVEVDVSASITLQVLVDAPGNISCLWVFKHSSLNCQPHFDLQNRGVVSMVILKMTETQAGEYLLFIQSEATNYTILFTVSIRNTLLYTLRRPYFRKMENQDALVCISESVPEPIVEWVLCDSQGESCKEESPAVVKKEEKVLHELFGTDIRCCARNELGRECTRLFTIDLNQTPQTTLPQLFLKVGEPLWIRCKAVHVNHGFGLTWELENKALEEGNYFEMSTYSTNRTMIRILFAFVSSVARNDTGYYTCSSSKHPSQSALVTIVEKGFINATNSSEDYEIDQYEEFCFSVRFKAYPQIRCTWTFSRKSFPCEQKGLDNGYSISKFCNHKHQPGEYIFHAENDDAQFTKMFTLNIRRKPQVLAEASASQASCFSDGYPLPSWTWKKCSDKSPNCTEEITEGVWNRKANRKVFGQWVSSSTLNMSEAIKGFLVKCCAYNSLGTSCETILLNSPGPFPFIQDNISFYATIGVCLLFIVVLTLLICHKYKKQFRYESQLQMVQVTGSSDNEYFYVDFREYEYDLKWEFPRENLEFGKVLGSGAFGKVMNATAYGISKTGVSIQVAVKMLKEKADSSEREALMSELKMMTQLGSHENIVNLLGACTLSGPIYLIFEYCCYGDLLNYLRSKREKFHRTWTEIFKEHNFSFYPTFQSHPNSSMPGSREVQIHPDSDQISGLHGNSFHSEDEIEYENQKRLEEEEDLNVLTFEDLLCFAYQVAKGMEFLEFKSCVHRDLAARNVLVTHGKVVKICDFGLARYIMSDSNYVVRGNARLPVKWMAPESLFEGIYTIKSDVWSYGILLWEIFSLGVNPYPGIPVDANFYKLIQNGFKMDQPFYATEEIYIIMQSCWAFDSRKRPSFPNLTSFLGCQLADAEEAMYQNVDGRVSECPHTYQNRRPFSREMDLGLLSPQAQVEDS

[6] = target: Vascular endothelial growth factor receptor 3 (Homo sapiens) (UniProt P35916); details: at 0.1 µM
[7] = target: Vascular endothelial growth factor receptor 3 (Homo sapiens) (UniProt P35916); details: at 1 µM
[8] = target: Macrophage colony-stimulating factor 1 receptor (Homo sapiens) (UniProt P07333); details: at 0.1 µM
[9] = target: Macrophage colony-stimulating factor 1 receptor (Homo sapiens) (UniProt P07333); details: at 1 µM
[10] = target: Tyrosine-protein kinase Fyn (Homo sapiens) (UniProt P06241); details: at 0.1 µM
[11] = target: Tyrosine-protein kinase Fyn (Homo sapiens) (UniProt P06241); details: at 1 µM
[12] = target: Tyrosine-protein kinase HCK (Homo sapiens) (UniProt P08631); details: at 0.1 µM
[13] = target: Tyrosine-protein kinase HCK (Homo sapiens) (UniProt P08631); details: at 1 µM
[14] = target: Insulin-like growth factor 1 receptor (Homo sapiens) (UniProt P08069); details: at 0.1 µM
[15] = target: Insulin-like growth factor 1 receptor (Homo sapiens) (UniProt P08069); details: at 1 µM
[16] = target: Insulin receptor (Homo sapiens) (UniProt P06213); details: at 0.1 µM
[17] = target: Insulin receptor (Homo sapiens) (UniProt P06213); details: at 1 µM
[18] = target: Insulin receptor-related protein (Homo sapiens) (UniProt P14616); details: at 0.1 µM
[19] = target: Insulin receptor-related protein (Homo sapiens) (UniProt P14616); details: at 1 µM
[20] = target: T4, Tyrosine-protein kinase ITK/TSK (Homo sapiens) (UniProt Q08881); details: at 0.1 µM;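 further: mean percent inhibition of ITK from the GSK PKIS screen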
T4 sequence (whole entry): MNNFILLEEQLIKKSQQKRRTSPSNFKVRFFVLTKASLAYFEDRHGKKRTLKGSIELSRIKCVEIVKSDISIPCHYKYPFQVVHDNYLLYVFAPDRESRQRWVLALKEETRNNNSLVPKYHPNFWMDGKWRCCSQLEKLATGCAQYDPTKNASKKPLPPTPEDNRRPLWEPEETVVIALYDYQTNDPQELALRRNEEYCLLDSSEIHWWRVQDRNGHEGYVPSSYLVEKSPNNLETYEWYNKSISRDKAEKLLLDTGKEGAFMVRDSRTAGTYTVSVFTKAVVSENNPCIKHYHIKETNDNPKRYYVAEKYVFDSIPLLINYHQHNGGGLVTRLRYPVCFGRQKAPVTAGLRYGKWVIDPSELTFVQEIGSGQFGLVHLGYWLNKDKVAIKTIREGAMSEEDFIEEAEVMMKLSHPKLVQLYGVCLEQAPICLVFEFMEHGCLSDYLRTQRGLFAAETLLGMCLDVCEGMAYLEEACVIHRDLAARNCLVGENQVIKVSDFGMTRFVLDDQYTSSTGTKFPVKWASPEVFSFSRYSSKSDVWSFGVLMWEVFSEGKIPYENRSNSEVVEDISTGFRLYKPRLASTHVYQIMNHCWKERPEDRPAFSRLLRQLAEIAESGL

Macrophage colony-stimulating factor 1 receptor (Homo sapiens), sequence (P07333 whole entry): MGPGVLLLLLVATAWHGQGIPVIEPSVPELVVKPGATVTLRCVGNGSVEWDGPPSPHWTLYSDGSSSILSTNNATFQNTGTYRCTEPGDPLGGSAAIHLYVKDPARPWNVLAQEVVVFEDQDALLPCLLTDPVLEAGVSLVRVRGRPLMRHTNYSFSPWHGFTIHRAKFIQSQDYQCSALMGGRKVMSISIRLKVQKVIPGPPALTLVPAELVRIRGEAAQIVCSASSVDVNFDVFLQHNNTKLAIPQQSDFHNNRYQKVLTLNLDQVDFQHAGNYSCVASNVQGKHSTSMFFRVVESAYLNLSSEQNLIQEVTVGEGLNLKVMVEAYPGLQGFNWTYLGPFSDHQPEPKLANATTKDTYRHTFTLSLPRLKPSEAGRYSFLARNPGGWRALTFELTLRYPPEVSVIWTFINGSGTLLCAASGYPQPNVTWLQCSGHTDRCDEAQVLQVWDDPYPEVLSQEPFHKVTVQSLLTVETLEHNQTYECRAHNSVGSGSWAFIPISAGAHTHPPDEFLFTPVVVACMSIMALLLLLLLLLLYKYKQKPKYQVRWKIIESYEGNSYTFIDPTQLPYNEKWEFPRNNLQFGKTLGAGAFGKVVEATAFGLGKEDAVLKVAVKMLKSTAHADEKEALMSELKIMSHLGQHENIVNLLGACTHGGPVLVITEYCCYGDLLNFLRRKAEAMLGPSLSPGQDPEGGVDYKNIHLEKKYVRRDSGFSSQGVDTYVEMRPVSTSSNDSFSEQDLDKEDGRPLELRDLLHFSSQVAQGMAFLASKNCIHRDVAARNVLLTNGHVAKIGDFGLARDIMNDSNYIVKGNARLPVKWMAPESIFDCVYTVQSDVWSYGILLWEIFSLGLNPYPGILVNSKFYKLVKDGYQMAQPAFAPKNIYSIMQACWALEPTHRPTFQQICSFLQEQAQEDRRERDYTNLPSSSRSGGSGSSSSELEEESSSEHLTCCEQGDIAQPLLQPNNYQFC
Tyrosine-protein kinase HCK (Homo sapiens), sequence (P08631 2-526 limits assumed): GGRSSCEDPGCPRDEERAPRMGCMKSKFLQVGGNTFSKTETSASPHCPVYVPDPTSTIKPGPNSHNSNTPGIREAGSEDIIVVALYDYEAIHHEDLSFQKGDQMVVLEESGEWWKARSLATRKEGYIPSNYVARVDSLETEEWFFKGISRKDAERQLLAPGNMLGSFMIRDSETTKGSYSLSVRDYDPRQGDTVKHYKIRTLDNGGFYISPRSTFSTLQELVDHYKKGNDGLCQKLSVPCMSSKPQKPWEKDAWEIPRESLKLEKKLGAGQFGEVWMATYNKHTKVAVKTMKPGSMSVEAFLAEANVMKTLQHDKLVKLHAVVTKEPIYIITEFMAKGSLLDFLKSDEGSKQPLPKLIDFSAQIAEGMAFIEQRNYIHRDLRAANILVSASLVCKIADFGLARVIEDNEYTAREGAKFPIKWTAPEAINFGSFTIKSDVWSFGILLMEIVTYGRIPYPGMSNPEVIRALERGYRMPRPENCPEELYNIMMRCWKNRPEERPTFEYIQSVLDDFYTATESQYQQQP
Insulin-like growth factor 1 receptor (Homo sapiens), sequence (P08069 31-736 limits assumed): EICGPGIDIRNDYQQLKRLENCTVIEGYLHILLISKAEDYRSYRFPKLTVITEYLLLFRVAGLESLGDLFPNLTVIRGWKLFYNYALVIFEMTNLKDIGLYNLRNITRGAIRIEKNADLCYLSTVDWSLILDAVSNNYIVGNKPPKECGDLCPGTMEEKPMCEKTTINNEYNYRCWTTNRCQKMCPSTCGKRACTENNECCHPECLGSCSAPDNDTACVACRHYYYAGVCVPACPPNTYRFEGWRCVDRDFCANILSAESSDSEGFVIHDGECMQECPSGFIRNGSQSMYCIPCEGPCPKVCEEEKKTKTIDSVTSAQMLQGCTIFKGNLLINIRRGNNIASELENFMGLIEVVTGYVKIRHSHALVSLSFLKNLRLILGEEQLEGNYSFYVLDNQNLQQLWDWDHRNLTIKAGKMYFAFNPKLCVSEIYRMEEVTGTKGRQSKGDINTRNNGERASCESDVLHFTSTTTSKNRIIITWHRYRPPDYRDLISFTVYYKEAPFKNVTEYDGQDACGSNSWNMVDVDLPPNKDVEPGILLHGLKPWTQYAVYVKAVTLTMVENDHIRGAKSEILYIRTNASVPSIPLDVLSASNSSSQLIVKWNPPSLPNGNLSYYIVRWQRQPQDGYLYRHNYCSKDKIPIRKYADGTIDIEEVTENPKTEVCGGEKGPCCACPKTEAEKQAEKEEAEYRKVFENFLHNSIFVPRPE
Insulin-like growth factor 1 receptor (Homo sapiens), sequence (P08069 741-1367 limits assumed): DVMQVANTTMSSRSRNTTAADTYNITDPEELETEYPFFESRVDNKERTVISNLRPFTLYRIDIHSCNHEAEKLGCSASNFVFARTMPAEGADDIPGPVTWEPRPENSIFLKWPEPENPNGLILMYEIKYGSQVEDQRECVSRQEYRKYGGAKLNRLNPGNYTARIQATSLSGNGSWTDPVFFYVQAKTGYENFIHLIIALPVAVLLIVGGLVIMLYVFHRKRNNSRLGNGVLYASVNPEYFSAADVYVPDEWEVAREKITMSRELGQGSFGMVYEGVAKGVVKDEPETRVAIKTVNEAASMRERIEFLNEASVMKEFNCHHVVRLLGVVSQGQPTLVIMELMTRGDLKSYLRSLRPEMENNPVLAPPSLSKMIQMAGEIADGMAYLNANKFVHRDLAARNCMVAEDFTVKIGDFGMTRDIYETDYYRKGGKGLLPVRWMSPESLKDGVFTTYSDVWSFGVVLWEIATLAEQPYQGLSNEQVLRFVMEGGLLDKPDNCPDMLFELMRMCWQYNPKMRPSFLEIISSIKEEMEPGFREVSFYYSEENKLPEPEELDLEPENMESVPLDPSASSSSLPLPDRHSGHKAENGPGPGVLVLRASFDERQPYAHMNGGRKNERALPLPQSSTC
Serine/threonine-protein kinase PLK1 (Homo sapiens), sequence (P53350 whole entry): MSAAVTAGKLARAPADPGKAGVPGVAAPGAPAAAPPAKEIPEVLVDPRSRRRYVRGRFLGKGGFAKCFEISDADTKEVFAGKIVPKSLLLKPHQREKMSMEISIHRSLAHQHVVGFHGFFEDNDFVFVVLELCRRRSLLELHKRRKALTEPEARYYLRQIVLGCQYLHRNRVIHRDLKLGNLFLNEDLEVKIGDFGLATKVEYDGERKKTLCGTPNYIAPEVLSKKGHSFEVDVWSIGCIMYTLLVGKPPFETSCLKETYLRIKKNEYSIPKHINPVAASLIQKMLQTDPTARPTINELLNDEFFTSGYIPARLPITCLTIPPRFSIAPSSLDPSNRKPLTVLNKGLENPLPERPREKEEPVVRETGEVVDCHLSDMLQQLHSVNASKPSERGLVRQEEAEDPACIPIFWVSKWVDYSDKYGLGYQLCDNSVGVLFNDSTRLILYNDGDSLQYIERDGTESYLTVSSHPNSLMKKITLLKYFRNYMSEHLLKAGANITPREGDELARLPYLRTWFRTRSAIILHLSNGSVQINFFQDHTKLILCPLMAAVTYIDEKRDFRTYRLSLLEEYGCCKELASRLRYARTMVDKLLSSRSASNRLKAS
Insulin receptor-related protein (Homo sapiens), sequence (P14616 27-742 limits assumed): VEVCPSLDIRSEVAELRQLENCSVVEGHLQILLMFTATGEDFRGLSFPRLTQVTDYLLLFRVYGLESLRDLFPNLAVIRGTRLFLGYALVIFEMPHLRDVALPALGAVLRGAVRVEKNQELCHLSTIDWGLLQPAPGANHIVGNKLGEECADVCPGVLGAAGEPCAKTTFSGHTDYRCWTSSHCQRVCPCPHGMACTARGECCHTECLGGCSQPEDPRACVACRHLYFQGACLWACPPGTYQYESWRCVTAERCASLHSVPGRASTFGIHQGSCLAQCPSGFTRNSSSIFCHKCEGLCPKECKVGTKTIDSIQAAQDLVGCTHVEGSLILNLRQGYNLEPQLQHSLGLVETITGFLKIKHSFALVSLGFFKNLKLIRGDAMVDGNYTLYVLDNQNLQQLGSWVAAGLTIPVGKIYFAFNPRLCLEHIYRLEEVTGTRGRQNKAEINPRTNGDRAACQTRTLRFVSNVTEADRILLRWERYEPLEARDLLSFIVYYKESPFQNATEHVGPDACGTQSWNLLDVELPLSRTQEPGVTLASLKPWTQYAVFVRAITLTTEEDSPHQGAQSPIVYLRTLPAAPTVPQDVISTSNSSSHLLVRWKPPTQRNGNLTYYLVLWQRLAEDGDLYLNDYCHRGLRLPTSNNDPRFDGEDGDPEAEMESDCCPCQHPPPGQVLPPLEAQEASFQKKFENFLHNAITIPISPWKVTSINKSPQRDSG
Insulin receptor-related protein (Homo sapiens), sequence (P14616 747-1297 limits assumed): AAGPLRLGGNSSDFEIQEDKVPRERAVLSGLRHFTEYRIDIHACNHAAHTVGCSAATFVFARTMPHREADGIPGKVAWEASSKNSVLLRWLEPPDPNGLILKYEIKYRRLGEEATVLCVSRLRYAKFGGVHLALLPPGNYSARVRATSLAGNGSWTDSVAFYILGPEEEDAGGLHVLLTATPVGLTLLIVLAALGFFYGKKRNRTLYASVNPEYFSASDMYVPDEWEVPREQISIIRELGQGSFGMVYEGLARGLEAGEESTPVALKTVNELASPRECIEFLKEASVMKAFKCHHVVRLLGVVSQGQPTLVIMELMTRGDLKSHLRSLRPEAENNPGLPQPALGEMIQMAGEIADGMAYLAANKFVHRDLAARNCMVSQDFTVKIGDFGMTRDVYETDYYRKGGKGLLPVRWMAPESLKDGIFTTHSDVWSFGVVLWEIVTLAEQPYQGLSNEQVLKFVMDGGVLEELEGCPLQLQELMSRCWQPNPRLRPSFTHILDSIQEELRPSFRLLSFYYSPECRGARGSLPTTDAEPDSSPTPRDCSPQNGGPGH

SMILES	inhibition [1] [%]	inhibition [2] [%]	inhibition [3] [%]	inhibition [4] [%]	inhibition [5] [%]	inhibition [6] [%]	inhibition [7] [%]	inhibition [8] [%]	inhibition [9] [%]	inhibition [10] [%]	inhibition [11] [%]	inhibition [12] [%]	inhibition [13] [%]	inhibition [14] [%]	inhibition [15] [%]	inhibition [16] [%]	inhibition [17] [%]	inhibition [18] [%]	inhibition [19] [%]	inhibition [20] [%]
CN(C)CCOc1ccc(-c2cc(-c3ccc4c(c3)CCC4=NO)c(-c3ccncc3)o2)cc1	-0.58	1.65	-0.86	1.31	-3.1	-0.84	-0.94	-3.24	-0.1	1.29	8	-2.29	2.91	-3.2	0.2	3.17	1.94	-1.33	-1.94	-1.36
COc1cc2ncn(-c3cc(OCc4ccccc4C(F)(F)F)c(C(C)=O)s3)c2cc1OC	5.55	20.5	67.7	6.18	2.27	3.53	5.96	0.38	10.8	1.85	8.03	5.79	9.81	-2.34	1.09	-1.39	-0.63	5	3.18	0.57
CCc1cccc(CC)c1/C=C/c1cncc(C(=O)NC)c1	-1.94	1.32	1.99	3.43	4.06	1.11	2.42	-1.63	6.91	3.51	3.44	5.19	10	3.36	3.86	1.7	1.65	5.5	2.06	0.83
